# Source: PubChem BioAssay (NCATS)
# Results filed as inconclusive are left out. Active and inactive are the calls of the source. The call rests on the fitted dose curve; in most records, active means well fitted inhibition curve with a large enough effect; inconclusive means small, poorly fitted or top-dose-only effect, or effect the other way; inactive means flat fitted curve, though single readings scatter.
# Target: D(1A) dopamine receptor (Homo sapiens) (UniProt P21728)
# Assay: HTS Assay for Allosteric Agonists of the Human D1 Dopamine Receptor: Primary Screen for Antagonists (AID 488983); further: nearly all actives have a fitted effect of over 65% in size
# Details: D1 receptor cell assay, antagonist mode, qHTS titration; series mostly up to 41.8 µM
# Excerpt: Dopamine receptors (DARs) are involved in the etiology and/or therapy of a number of neuropsychiatric and endocrine disorders. For instance, all receptor-based antiparkinsonian drugs work via stimulating the […] DAR subtype whereas all FDA-approved antipsychotic agents are antagonists of this receptor. […] There are three different types of allosteric modulators that we are seeking, two of which will stimulate or augment receptor signaling, allosteric agonists and potentiators, while the third, allosteric antagonists, will attenuate receptor signaling. The present primary screening assay measures compound agonism by tracking calcium flux in a […], inducible Hek293 Trex D1 cell line.
# Freshly passaged cells are plated in 1536 well black, clear bottom plates at a density of 4000 cells/well in 3 ul of complete media containing 1x tetracycline inducer. After an overnight incubation at 30 C in 5% CO2, cells are loaded with 2 ul of the no wash Calcium Assay Kit (ABD Bioquest) and incubated at room temperature for 30 to 90 minutes. A 10 cycle (1 second/cycle) baseline measurement is taken and then the FDSS online 1536 pintool delivers 23 nl of compound library (as well as dopamine controls) to the plate. The plate is measured for kinetically at 1 cycle/sec for 180 seconds and is considered to be the agonist portion of the assay (eg, compounds which activate a positive calcium response during this portion are flagged as potential agonists). Following the 180 second read, 1 ul of an EC80 of dopamine is delivered by an onboard pipette head. Measurements are taken kinetically for an additional 180 seconds.
# D(1A) dopamine receptor (Homo sapiens), sequence (P21728 whole entry, looked up): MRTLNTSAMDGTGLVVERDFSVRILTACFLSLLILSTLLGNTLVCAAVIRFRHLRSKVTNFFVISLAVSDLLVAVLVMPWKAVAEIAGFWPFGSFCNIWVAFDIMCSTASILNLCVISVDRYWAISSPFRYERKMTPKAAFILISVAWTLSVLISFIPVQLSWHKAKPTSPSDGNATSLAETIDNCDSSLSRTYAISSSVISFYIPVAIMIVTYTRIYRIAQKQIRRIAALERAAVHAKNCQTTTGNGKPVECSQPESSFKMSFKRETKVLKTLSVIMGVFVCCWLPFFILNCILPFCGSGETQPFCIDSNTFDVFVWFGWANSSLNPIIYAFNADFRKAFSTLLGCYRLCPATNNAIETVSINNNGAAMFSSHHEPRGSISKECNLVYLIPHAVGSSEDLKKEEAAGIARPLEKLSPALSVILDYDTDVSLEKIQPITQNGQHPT
row,Compound,outcome
1,CC1=C(C(=O)O)N2C(=O)[C@@H](NC(=O)C(N)c3ccccc3)[C@H]2SC1 (some centres undefined),inactive
2,Nc1nc(N)c2nc(CNc3ccc(C(=O)NC(CCC(=O)O)C(=O)O)cc3)cnc2n1 (centres undefined),inactive
3,NC(=O)c1cccc(N)c1,inactive
4,CCN(CC)CCn1c(=O)c(Cc2ccc(OC)cc2)nc2ccccc21,inactive
5,CC(C)NCC(O)c1ccc(NS(C)(=O)=O)cc1 (centres undefined),inactive
6,CC1CC2C3CCC4=CC(=O)C=C[C@]4(C)[C@@]3(F)[C@@H](O)C[C@]2(C)[C@@]1(O)C(=O)CO (some centres undefined),inactive
7,CCCCS(=N)(=O)CCC(N)C(=O)O (centres undefined),inactive
8,O=C(O)C1CCCN(CCC=C(c2ccccc2)c2ccccc2)C1 (centres undefined),inactive
9,COc1cc2ncnc(Nc3cccc(Cl)c3)c2cc1OC,inactive
10,CCN(CC)CC#CCOC(=O)C(O)(c1ccccc1)C1CCCCC1 (centres undefined),inactive
11,NC(=O)c1ccc2[nH]ccc2c1,inactive
12,COc1cc2nc(N3CCCN(C)CC3)nc(NC3CCN(Cc4ccccc4)CC3)c2cc1OC,inactive
13,N[C@@H](Cc1ccc(O)c(O)c1)C(=O)O,inactive
14,OCc1ccc(-c2nn(Cc3ccccc3)c3ccccc23)o1,inactive
